Results from PubChem BioAssay (NCATS).
Where “and” joins values, the source holds several entries; their conditions need not be identical. Identical values can stand only once. Results filed as inconclusive are left out. Where a call stands in place of a potency, no number is given. Calls of active or inactive are those of the source. Unless noted, calls follow the shape of the dose curve; as a rule, active = well fitted curve in the direction sought with a large enough effect; inconclusive = small, poorly fitted or top-dose-only effect, or another doubt; inactive = no such curve, though single readings can be large; an effect the other way counts as inactive or inconclusive.

Legend:
[1] = Validation of Assay for Modulators of Lamin A Splicing (AID 1459; active = well fitted curve in the direction sought with a large enough effect in the signal ratio; the % refers to the signal ratio;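 also: cells exposed to compound for two days before reading; ratio rise marks activators and ratio drop marks inhibitors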)
Procedure, shortened: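 Splicing correction read as GFP (500-530 nm) over DsRed2 (575-640 nm) object intensity after 48 h compound exposure of reporter HeLa S3 clones (600 cells/well, 2% FBS medium); ancitabine and cycloheximide titrations, 0.5% DMSO as vehicle.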

[2] = target: DNA repair nuclease/redox regulator APEX1 (Homo sapiens) (UniProt P27695); test: qHTS Validation Assay for Inhibitors of the Human Apurinic/apyrimidinic Endonuclease 1 (APE1) (AID 1705; also: potency is read from the fitted curve at half-maximal effect;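 as to activity change, negative = inhibition: TAMRA fluorescence gain over two minutes as APE1 cuts a quenched THF abasic duplex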)
Procedure, shortened: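 Activity read as rising fluorescence (598 nm emission, 525 nm excitation) from incision of a TAMRA/BHQ-2 duplex carrying a THF abasic site (50 nM). Compound and enzyme sat 15 min at RT before substrate start; signal change between first and third 60-s reads.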

[3] = Counterscreen for APE1 Inhibitors: Fluorescent Dye Displacement Validation Assay (AID 1707)
Procedure, shortened: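 Loss of Thiazole Orange fluorescence marks promiscuous DNA binders. The dye (250 nM) is mixed with 50 nM abasic-site dsDNA in pH7.5 Tris buffer containing MgCl2, then compounds are added and emission is read once.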

[4] = target: Endonuclease 4 (Escherichia coli (strain K12)) (UniProt P0A6C1); test: Counterscreen for APE1 Inhibitors: qHTS Validation Assay for Inhibitors of Endonuclease IV (AID 1708)
Procedure, shortened: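 Conditions: 2 nM enzyme, 50 nM TAMRA/BHQ-2 substrate, pH 7.5 Tris buffer with 2 mM MgCl2, RT. Compound preincubation 15 min; readout three fluorescence reads 60 s apart, third-minus-first.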

[5] = qHTS for differential inhibitors of proliferation of Plasmodium falciparum line 7G8 (AID 1815);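 also: parasite growth measured after three days of incubation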; also: potency is read from the fitted curve at half-maximal effect
[6] = qHTS for differential inhibitors of proliferation of Plasmodium falciparum line GB4 (AID 1816); details: Potency: Plasmodium falciparum GB4 proliferation inhibition;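 also: parasite growth measured after 72 h incubation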; also: potency is read from the fitted curve at half-maximal effect
[7] = qHTS for differential inhibitors of proliferation of Plasmodium falciparum line 3D7 (AID 1876); also: potency is read from the fitted curve at half-maximal effect
[8] = qHTS for differential inhibitors of proliferation of Plasmodium falciparum line D10 (AID 1877);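 also: parasites grown with compound for 72 h before DNA staining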; also: potency is read from the fitted curve at half-maximal effect
[9] = target: Alpha-galactosidase (Coffea arabica) (UniProt Q42656); test: Counterscreen for Glucocerebrosidase Inhibitors: qHTS Assay for Coffee Bean alpha-Galactosidase at pH 5.9 (AID 998)
Procedure, shortened: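 Enzyme 2 nM + cpd (0.7 nM–77 uM titration) + 4-MU-alpha-Gal 80 uM, pH 5.9 citrate/Tween-20, RT 20 min, NaOH/glycine stop pH 10, fluor 365/440. Normalized to no-enzyme and full-activity controls; Hill-fit AC50.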

[10] = qHTS Assay for Lipid Storage Modulators (AID 1519; calls by dose curve); details: Drosophila S3 cells, BODIPY lipid droplet/cell ratio, laser cytometry, cells loaded with oleic acid
Procedure, shortened: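 Cells seeded at 5,000 per well were treated with compounds over a concentration series and loaded with oleic acid (400 uM, as added). Lipid droplet fluorescence (488 nm excitation, 500-530 nm channel) was read by laser-scanning cytometry and normalized to 20 uM Triacsin C.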

[11] = measured here: cell count channel max response
[12] = measured here: lipid channel max response

Sequence of Alpha-galactosidase (Coffea arabica) (Q42656 whole entry, looked up): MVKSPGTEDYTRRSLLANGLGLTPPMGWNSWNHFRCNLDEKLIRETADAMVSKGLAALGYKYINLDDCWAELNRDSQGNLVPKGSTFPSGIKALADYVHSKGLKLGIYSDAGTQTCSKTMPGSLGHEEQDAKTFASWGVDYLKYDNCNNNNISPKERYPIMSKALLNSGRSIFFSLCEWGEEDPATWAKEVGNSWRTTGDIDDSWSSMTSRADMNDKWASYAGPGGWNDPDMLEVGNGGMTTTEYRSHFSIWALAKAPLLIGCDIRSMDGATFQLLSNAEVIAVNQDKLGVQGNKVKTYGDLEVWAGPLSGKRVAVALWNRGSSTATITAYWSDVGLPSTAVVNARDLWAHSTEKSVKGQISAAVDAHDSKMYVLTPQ
Sequence of DNA repair nuclease/redox regulator APEX1 (Homo sapiens) (P27695 whole entry, looked up): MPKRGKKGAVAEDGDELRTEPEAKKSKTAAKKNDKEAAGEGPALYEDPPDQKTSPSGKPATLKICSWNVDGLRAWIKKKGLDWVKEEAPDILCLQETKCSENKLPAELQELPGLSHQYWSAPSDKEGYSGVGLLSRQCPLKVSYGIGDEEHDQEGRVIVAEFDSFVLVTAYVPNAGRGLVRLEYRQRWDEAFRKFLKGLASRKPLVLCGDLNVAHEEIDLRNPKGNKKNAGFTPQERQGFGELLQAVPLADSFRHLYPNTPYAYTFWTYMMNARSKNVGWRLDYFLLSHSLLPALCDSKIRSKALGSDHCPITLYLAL

| SMILES | outcome [1] | Potency [2] | Potency [3] | Potency [4] | Potency [5] | Potency [6] | Potency [7] | Potency [8] | outcome [9] | activity change, negative = inhibition ([10]; at 57.5 µM (top of the series)) | max response [10, 11] | max response [10, 12] | activity change, negative = inhibition ([10]; at 25.7 µM (top of the series)) |
| --- | --- | --- | --- | --- | --- | --- | --- | --- | --- | --- | --- | --- | --- |
| CC(C)NC(C)Cc1ccc(I)cc1 (stereo not given) | inactive | 39.8 µM (active) | inactive | inactive | 10 µM (active) | 11.2 µM (active) |  |  |  |  |  |  |  |
| C=CCN1CC[C@]23CCCCC2[C@H]1Cc1ccc(O)cc13 (stereo not given in full) | inactive | inactive | inactive | inactive | 11.2 µM (active) | 11.2 µM (active) | inactive | inactive |  |  |  |  |  |
| C[N+](C)(C)CC(=O)O | inactive | inactive | inactive | inactive | inactive | inactive | inactive | inactive | inactive |  |  |  |  |
| CS(=N)(=O)CC[C@H](N)C(=O)O (stereo not given in full) | inactive | inactive | inactive |  | inactive | inactive | inactive | inactive |  | -1.65% (inactive) | 43.8% | 40.4% |  |
| CC1=NN=C(c2ccc(N)cc2)c2cc3c(cc2C1)OCO3 | inactive | inactive | inactive | inactive | 10 µM (active) |  |  |  | inactive |  |  |  |  |
| CC(C)Oc1cccnc1N(C)C1CCN(Cc2ccccc2)CC1 | inactive | inactive | inactive | inactive |  |  |  | inactive | inactive |  |  |  |  |
| CNCCc1c[nH]c2ccc(O)cc12 | inactive | inactive | inactive | inactive | inactive | inactive | inactive | inactive | inactive | 1.79% (inactive) and 0.655% (inactive) | 5.25% and 4.7% | 5.9% and 3.87% |  |
| O=C(O)[C@@H]1CCN1 | inactive | inactive | inactive | inactive | inactive | inactive | inactive | inactive |  | 1.64% (inactive) | -13.5% | -13.6% |  |
| CN1C2CCC1CC(OC(=O)c1cc(Cl)cc(Cl)c1)C2 (stereo not given) | inactive | inactive | inactive | inactive | 6.31 µM (active) | 12.6 µM (active) | 10 µM (active) |  |  | -1.85% (inactive) | -22.1% | -22.4% |  |
| Cc1nccc2c1[nH]c1ccccc12 | inactive |  | inactive | inactive | 14.1 µM (active) | 12.6 µM (active) |  |  | inactive | 2.54% (inactive) | 6.61% and 77.2% | 6.19% and 80.2% | 0.405% (inactive) |
| CC[C@@H]1C(=O)OC[C@@H]1Cc1cncn1C | inactive | inactive | inactive | inactive | inactive | inactive | inactive | inactive |  | -0.176% (inactive) and -1.27% (inactive) | 23.8% and 24.9% | 22.1% and 21.9% |  |
| C[N+]1(C)C2CCC1CC(OC(=O)C(CO)c1ccccc1)C2 (stereo not given) | inactive | inactive | inactive | inactive | inactive | inactive | inactive | inactive |  | -1.3% (inactive) | -18.3% | -18.4% |  |
| c1ccc2sc(C3(N4CCCCC4)CCCCC3)cc2c1 | inactive | inactive | inactive | inactive | 10 µM (active) | 11.2 µM (active) | 11.2 µM (active) | 10 µM (active) | inactive | -6.45% (inactive) and -1.27% (inactive) | -3.55% and -30.8% | 4.98% and -30.4% |  |
| O=C(O)CC[N+](=O)[O-] | inactive | inactive | inactive | inactive | inactive | inactive | inactive | inactive | inactive | 1.53% (inactive) and -0.853% (inactive) | 11.6% and 14.1% | 18.9% and 15.4% |  |
| O=C(O)Cc1cnc[nH]1 | inactive | inactive | inactive |  | inactive | inactive | inactive | inactive | inactive | -0.977% (inactive) | 21.8% | 19% |  |
| Cn1cnc(CCN)c1 | inactive | inactive | inactive | inactive | inactive | inactive | inactive | inactive | inactive | 1.27% (inactive) | 34.2% | 35.2% |  |
| C[C@@H](N)Cc1cnc[nH]1 | inactive | inactive | inactive |  |  | inactive | inactive | inactive |  | 0.775% (inactive) | -2.18% | -3.82% |  |
| C[C@]12N[C@H](Cc3ccccc31)c1ccccc12 | inactive | inactive | inactive | inactive |  | 1.78 µM (active) | inactive | inactive | inactive | -1.18% (inactive) | 51.7% | 40.7% |  |
| NC(=O)CN1CC(O)CC1=O (stereo not given) | inactive |  | inactive | inactive | inactive | inactive | inactive | inactive |  | 3.41% (inactive) | 18.3% | 20.4% |  |
| CCCN1CCO[C@@H]2c3cc(O)ccc3OC[C@H]21 | inactive | inactive | inactive | inactive | inactive | inactive | inactive | inactive | inactive |  |  |  |  |
| O=C1CCCN1CC#CCN1CCCC1 | inactive | inactive | inactive | inactive | inactive | inactive | inactive | inactive | inactive | 5.07% (inactive) and 8.93% (inactive) and 0.711% (inactive) | 5.66% and 4.2% and 20.8% | 13% and 25.8% and 21.1% |  |
| NC(CCP(=O)(O)O)C(=O)O (stereo not given) | inactive | inactive | inactive |  | inactive | inactive | inactive | inactive |  | 2.25% (inactive) | 14.5% | 18.2% |  |
| NCCc1c[nH]c2ccccc12 | inactive | inactive | inactive | inactive |  |  |  | inactive | inactive | 5.62% (inactive) | 8.58% | 17.6% |  |
| COc1cc(C(O)CN)ccc1O (stereo not given) | inactive | inactive | inactive | inactive | inactive | inactive | inactive | inactive |  |  |  |  |  |
| O=C(Cc1ccc(Cl)c(Cl)c1)N1CCCCC1CN1CCCC1 (stereo not given) | inactive | inactive | inactive | inactive | 5.01 µM (active) |  | 12.6 µM (active) |  |  | 3.16% (inactive) | 16.5% | 19.9% |  |
| C[C@]12CCC3C(CC[C@H]4C[C@H](O)CC[C@]34C)C1CC[C@@H]2C(=O)CO (stereo not given in full) | inactive | inactive | inactive | inactive | 7.94 µM (active) | 14.1 µM (active) |  | 8.91 µM (active) |  |  |  |  |  |
| Oc1ccc2c3c1O[C@H]1c4[nH]c5c(c4C[C@@]4(O)[C@@H](C2)N(CC2CC2)CC[C@]314)C[C@@]1(O)[C@H]2Cc3ccc(O)c4c3[C@@]1(CCN2CC1CC1)[C@H]5O4 | inactive | inactive | inactive |  |  | 15.8 µM (active) | 11.2 µM (active) | 10 µM (active) |  | -0.289% (inactive) | -23.9% | -23.6% |  |
